196 variants from a collection of fitness landscapes (doi:10.1126/science.1257360) can be followed below.

B1: PhoQ; a variant is named by its letters at X, in order, P23837 (parent)
chain: MKKLLRLFFPLSLRVRFLLATAAVVLVLSLAYGMVALIGYSVSFDKTTFRLLRGESNLFYTLAKWENNKLHVELPENIDKQSPTMTLIYDENGQLLWAQRDVPWLMKMIQPDWLKSNGFHEIEADVNDTSLLLSGDHSIQQQLQEVREDDDDAEMTHSVAVNVYPATSRMPKLTIVVVDTIPVELKSSYMVWSWFIYVLSANLLLVIPLLWVAAWWSLRPIEALAKEVRELEEHNRELLNPATTRELTSLVRNLNRLLKSERERYDKYRTTLTDLTHSLKTPLXXLQXXLRSLRSEKMSVSDAEPVMLEQISRISQQIGYYLHRASMRGGTLLSRELHPVAPLLDNLTSALNKVYQRKGVNISLDISPEISFVGEQNDFVEVMGNVLDNACKYCLEFVEISARQTDEHLYIVVEDDGPGIPLSKREVIFDRGQRVDTLRPGQGVGLAVAREITEQYEGKIVAGESMLGGARMEVIFGRQHSAPKDE

Whole data set: some 140,000 sequences, median “enrichment ratio after two sorts for PhoP signalling” near 0, cut for the highest 2% near 11. Shown is part of a subset that was picked to be rich in the highest values.

The variants in this assay derive from B1. Briefly: enrichment ratio after two sorts for PhoP signalling (ratio (wild type AVST 3.29)); higher = more functional. Conditions: with PhoP (E. coli).
On to MRIG, for which the enrichment ratio was at most 0.25.
Turning to IPRI, the enrichment ratio is at most 0.25.
With IFEI, the enrichment ratio was at most 0.25.
For CNHC the value was at most 0.25; for QRMF, at most 0.25.
Next, HTHA: at most 0.25; TCQL: 13.2.
For KCQL the value was at most 0.25; for FCQL, at most 0.25.
For the variant HECS, the enrichment ratio stood at 2.84.
Next, HECV: 15.4.
As to HESH, the enrichment ratio was at most 0.25.
Next, HEQP: at most 0.25.
For HEQY the value was at most 0.25; for HEQV, 25.5; for HNSW, at most 0.25.
For ERQE the value was at most 0.25.
With SAFP, the enrichment ratio is at most 0.25.
For QGAG the value was at most 0.25.
Next, QVAH: at most 0.25.
For AGQL, the enrichment ratio amounted to 11.6.
For ADQL the value was at most 0.25; for AKQL, at most 0.25.
Next, CGQL: 14.3.
For WIQL the value was at most 0.25; for AQQL, at most 0.25; for TGQL, 5.01.
Consider GGQL, for which the enrichment ratio is at most 0.25.
For AIQL the value was 11.7; for MQGH, at most 0.25.
Next, FDDD: at most 0.25; AMFM: at most 0.25; PNFI: at most 0.25.
For KCCR the value was at most 0.25.
As to RQPM, the enrichment ratio is at most 0.25.
For IGQV the value was at most 0.25.
For GHHN the value was at most 0.25.
Next, PRDV: at most 0.25; SQQG: 6.66.
Turning to SEQG, the enrichment ratio came out at 17.8.
Next, AKQG: at most 0.25.
For the variant AQQG, the enrichment ratio worked out at 12.7.
For AEQG the value was at most 0.25; for SLQG, at most 0.25; for HAGM, at most 0.25.
For HMVE the value was at most 0.25.
As for VFKE, the enrichment ratio is at most 0.25.
Next, HGRI: at most 0.25.
With FPCA, the enrichment ratio was at most 0.25.
Next, GKQD: at most 0.25; NAHY: at most 0.25.
Consider TAPI, for which the enrichment ratio is at most 0.25.
For KAHY, the enrichment ratio is at most 0.25.
Next, TAHY: 27.1.
For AHHY the value was at most 0.25; for MAHY, 20.2.
For NMRM, the enrichment ratio was at most 0.25.
EQCT: the enrichment ratio is at most 0.25.
Next, ANCT: 21; YACT: 0.253; AWCT: at most 0.25.
Next, RICT: at most 0.25; NICT: at most 0.25.
Next, AQCT: 20.8; AICT: 18; AHCT: at most 0.25.
For SNCT, the enrichment ratio stood at 8.8.
For AACT the value was 12.4; for KACT, at most 0.25; for ALFD, at most 0.25.
For SHFP the value was 0.324; for WCTK, at most 0.25; for FYGE, at most 0.25.
Next, MNPG: at most 0.25.
For the variant FEMT, the enrichment ratio amounted to 3.56.
For ENFC the value was at most 0.25; for SYCA, at most 0.25.
For the variant EDSI, the enrichment ratio is at most 0.25.
Next, QHRI: at most 0.25; SHNH: 1.34.
Next, QHNH: 13.9.
In the case of NHNH, the enrichment ratio was at most 0.25.
Next, QHNS: 5.2; QHRH: at most 0.25; THNH: 16.2.
Next, QHGY: 8.42.
For QHNY the value was 27.5.
Take LVRE: the enrichment ratio is at most 0.25.
Next, EGNA: at most 0.25.
For TEGM the value was 4.56; for TEWG, 3.3; for TEWN, 9.81.
Next, NIYL: at most 0.25; TEWM: 73.1; YTYL: at most 0.25.
Consider TERM, for which the enrichment ratio was at most 0.25.
TEWS: the enrichment ratio came out at 28.5.
For TEYL the value was 13.
Next, KSWS: at most 0.25; TEWR: 6.71.
Next, TEWA: 38.4; QHAH: at most 0.25; DNQP: at most 0.25.
In the case of LKHW, the enrichment ratio was at most 0.25.
As for NWHW, the enrichment ratio was at most 0.25.
For WFMI the value was at most 0.25; for IWYG, at most 0.25.
WQRD: the enrichment ratio is at most 0.25.
Next, HEYK: at most 0.25; RHGY: at most 0.25; KSWD: at most 0.25.
For TEGL the value was 13.2; for TEAM, 16.4; for MEWL, at most 0.25.
For MEAM the value was 9.82; for TEWD, 13; for TEWL, 21.7.
On to KSWL, for which the enrichment ratio was at most 0.25.
Next, NEAM: at most 0.25.
For the variant TEEL, the enrichment ratio was at most 0.25.
Next, TERL: at most 0.25; QEWD: 4.99; SQYM: at most 0.25.
With VRMI, the enrichment ratio was at most 0.25.
For QHIN the value was at most 0.25; for SFID, at most 0.25; for DARD, at most 0.25.
As to RDIV, the enrichment ratio was at most 0.25.
For TEWF the value was 22; for NYWF, at most 0.25; for QEWF, at most 0.25.
For RLCT the value was at most 0.25.
For NKEG the value was at most 0.25; for AQVE, 34.1.
For the variant AQRA, the enrichment ratio is at most 0.25.
Next, AIVI: 13; AQVA: 14.1; AQVI: 18.1.
For AQVK the value was at most 0.25; for ADVE, at most 0.25; for NQVI, at most 0.25.
For AQHE the value was at most 0.25; for VHVI, at most 0.25.
Regarding WIVI, the enrichment ratio is at most 0.25.
For ICVI the value was at most 0.25; for DEDS, at most 0.25.
For DGNR the value was at most 0.25; for DLTS, at most 0.25; for PPKY, at most 0.25.
Next, ICPL: at most 0.25; KKGI: at most 0.25; DIWR: at most 0.25.
In the case of HNLR, the enrichment ratio is at most 0.25.
For RIVE the value was at most 0.25; for NMVI, at most 0.25.
As for AQVC, the enrichment ratio came out at 9.47.
For VLVI the value was at most 0.25; for AKVE, at most 0.25.
For AIVE the value was 12.3; for AQVG, 12; for AQVS, 14.
KQVS: the enrichment ratio is at most 0.25.
For EQVS the value was at most 0.25; for AQWG, at most 0.25.
For AMVI the value was 16.3; for DFYH, at most 0.25; for PRHA, at most 0.25.
Next, KVWY: at most 0.25; KKYK: at most 0.25; ETML: at most 0.25.
With NGLV, the enrichment ratio was determined as 6.65.
For TGLV the value was 12.3; for CFLV, at most 0.25.
As to VRLV, the enrichment ratio was at most 0.25.
For APLV the value was at most 0.25.
On to SGHK, for which the enrichment ratio is at most 0.25.
For RGLV the value was at most 0.25; for SGLV, 17.9; for VGLV, 12.3.
For VHLV the value was at most 0.25; for AGLV, 12.7; for LWQD, at most 0.25.
Next, FDMF: at most 0.25; VNQQ: at most 0.25; YCCF: at most 0.25.
Consider NGGQ, for which the enrichment ratio was at most 0.25.
For MMPC the value was at most 0.25; for LNWD, at most 0.25; for VQIE, at most 0.25.
For QIPP the value was at most 0.25; for MGLV, 15.2.
For GYLV the value was at most 0.25; for NILV, 0.722.
MGLW: the enrichment ratio is at most 0.25.
Consider MGLA, for which the enrichment ratio worked out at 2.09.
Regarding GGLV, the enrichment ratio came to 13.7.
